Reference: article PMC11006913

How the values were obtained:
Test in all cases: PBM; 200 nM protein, PBS
Conditions in all cases: dsDNA, one strand shown
HESX1 [1] = target: HESX1 (Homo sapiens, UniProt Q9UBX0 95-180, R165K)
SHOX [2] = target: SHOX (Homo sapiens, UniProt O15266 103-189)
ALX4 = ALX4 (Homo sapiens, UniProt Q9H161 200-286, Q225E)
HESX1 [3] = target: HESX1 (Homo sapiens, UniProt Q9UBX0 95-180)
MSX2 = MSX2 (Homo sapiens, UniProt P35548 130-214, R199I)
ALX1 [4] = target: ALX1 (Homo sapiens, UniProt Q15699 118-204, L144V)
ALX3 [5] = target: ALX3 (Homo sapiens, UniProt O95076 139-225, N203Q)
SHOX [6] = target: SHOX (Homo sapiens, UniProt O15266 103-189, R173C)
ALX1 [7] = target: ALX1 (Homo sapiens, UniProt Q15699 118-204, L144R)
ALX3 [8] = target: ALX3 (Homo sapiens, UniProt O95076 139-225)
PROP1 [9] = target: PROP1 (Homo sapiens, UniProt O75360 56-141)
HESX1 [10] = target: HESX1 (Homo sapiens, UniProt Q9UBX0 95-180, R109Q)
PROP1 [11] = target: PROP1 (Homo sapiens, UniProt O75360 56-141, R99H)
ALX3 [12] = target: ALX3 (Homo sapiens, UniProt O95076 139-225, L168Q)
HESX1 [13] = target: HESX1 (Homo sapiens, UniProt Q9UBX0 95-180, P111T)
ALX3 [14] = target: ALX3 (Homo sapiens, UniProt O95076 139-225, L168V)
PROP1 [15] = target: PROP1 (Homo sapiens, UniProt O75360 56-141, F88S)
HESX1 [16] = target: HESX1 (Homo sapiens, UniProt Q9UBX0 95-180, F115L)
ALX1 [17] = target: ALX1 (Homo sapiens, UniProt Q15699 118-204)
ALX3 [18] = target: ALX3 (Homo sapiens, UniProt O95076 139-225, N203S)
ALX3 (Homo sapiens, UniProt O95076 139-225, N203S), sequence (O95076 139-225 N203S): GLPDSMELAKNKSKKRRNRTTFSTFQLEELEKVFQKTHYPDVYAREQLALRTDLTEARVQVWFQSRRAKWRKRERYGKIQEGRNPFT

HESX1 (Homo sapiens, UniProt Q9UBX0 95-180, P111T), sequence (Q9UBX0 95-180 P111T): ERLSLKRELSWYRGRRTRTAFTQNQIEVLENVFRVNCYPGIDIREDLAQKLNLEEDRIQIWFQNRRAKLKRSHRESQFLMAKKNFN
SHOX (Homo sapiens, UniProt O15266 103-189), sequence (O15266 103-189): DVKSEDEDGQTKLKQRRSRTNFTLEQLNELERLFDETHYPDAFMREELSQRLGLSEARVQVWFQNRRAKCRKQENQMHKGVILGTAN
ALX1 (Homo sapiens, UniProt Q15699 118-204, L144V), sequence (Q15699 118-204 L144V): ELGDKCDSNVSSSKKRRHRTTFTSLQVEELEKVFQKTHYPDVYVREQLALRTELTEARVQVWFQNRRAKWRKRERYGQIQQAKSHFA
ALX1 (Homo sapiens, UniProt Q15699 118-204, L144R), sequence (Q15699 118-204 L144R): as the sequence (Q15699 118-204 L144V) above, with V27R counted along it
ALX3 (Homo sapiens, UniProt O95076 139-225, N203Q), sequence (O95076 139-225 N203Q): as the sequence (O95076 139-225 N203S) above, with S65Q counted along it
HESX1 (Homo sapiens, UniProt Q9UBX0 95-180), sequence (Q9UBX0 95-180): as the sequence (Q9UBX0 95-180 P111T) above, with T17P counted along it
PROP1 (Homo sapiens, UniProt O75360 56-141), sequence (O75360 56-141): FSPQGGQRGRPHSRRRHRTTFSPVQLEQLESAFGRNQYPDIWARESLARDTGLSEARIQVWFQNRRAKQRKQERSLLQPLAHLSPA
HESX1 (Homo sapiens, UniProt Q9UBX0 95-180, R165K), sequence (Q9UBX0 95-180 R165K): as the sequence (Q9UBX0 95-180 P111T) above, with T17P, R71K counted along it
HESX1 (Homo sapiens, UniProt Q9UBX0 95-180, F115L), sequence (Q9UBX0 95-180 F115L): as the sequence (Q9UBX0 95-180 P111T) above, with T17P, F21L counted along it
ALX1 (Homo sapiens, UniProt Q15699 118-204), sequence (Q15699 118-204): as the sequence (Q15699 118-204 L144V) above, with V27L counted along it
ALX3 (Homo sapiens, UniProt O95076 139-225), sequence (O95076 139-225): as the sequence (O95076 139-225 N203S) above, with S65N counted along it
ALX3 (Homo sapiens, UniProt O95076 139-225, L168Q), sequence (O95076 139-225 L168Q): as the sequence (O95076 139-225 N203S) above, with L30Q, S65N counted along it
ALX4, sequence (Q9H161 200-286 Q225E): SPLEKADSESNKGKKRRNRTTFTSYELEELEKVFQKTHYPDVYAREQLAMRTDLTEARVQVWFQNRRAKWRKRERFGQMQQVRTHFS
ALX3 (Homo sapiens, UniProt O95076 139-225, L168V), sequence (O95076 139-225 L168V): as the sequence (O95076 139-225 N203S) above, with L30V, S65N counted along it
MSX2, sequence (P35548 130-214 R199I): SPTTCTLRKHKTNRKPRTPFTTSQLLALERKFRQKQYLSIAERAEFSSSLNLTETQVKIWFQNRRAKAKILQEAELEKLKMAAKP
PROP1 (Homo sapiens, UniProt O75360 56-141, R99H), sequence (O75360 56-141 R99H): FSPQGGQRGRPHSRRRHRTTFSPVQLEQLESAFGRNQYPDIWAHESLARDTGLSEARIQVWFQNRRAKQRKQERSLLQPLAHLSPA
HESX1 (Homo sapiens, UniProt Q9UBX0 95-180, R109Q), sequence (Q9UBX0 95-180 R109Q): as the sequence (Q9UBX0 95-180 P111T) above, with R15Q, T17P counted along it
SHOX (Homo sapiens, UniProt O15266 103-189, R173C), sequence (O15266 103-189 R173C): as the sequence (O15266 103-189) above, with R71C counted along it
PROP1 (Homo sapiens, UniProt O75360 56-141, F88S), sequence (O75360 56-141 F88S): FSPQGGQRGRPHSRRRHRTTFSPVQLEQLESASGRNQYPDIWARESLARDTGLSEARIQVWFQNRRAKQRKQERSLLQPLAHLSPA

Row | Sequence | binding signal (HESX1 [1]) | binding signal (SHOX [2]) | binding signal (ALX4) | binding signal (HESX1 [3]) | binding signal (MSX2) | binding signal (ALX1 [4]) | binding signal (ALX3 [5]) | binding signal (SHOX [6]) | binding signal (ALX1 [7]) | binding signal (ALX3 [8]) | binding signal (PROP1 [9]) | binding signal (HESX1 [10]) | binding signal (PROP1 [11]) | binding signal (ALX3 [12]) | binding signal (HESX1 [13]) | binding signal (ALX3 [14]) | binding signal (PROP1 [15]) | binding signal (HESX1 [16]) | binding signal (ALX1 [17]) | binding signal (ALX3 [18])
1 | GCCAATTA | 13.5 upbm affinity estimate (log intensity, higher = more binding, comparable within an allelic series) | 12.5 upbm affinity estimate (log intensity, higher = more binding, comparable within an allelic series) | 13.6 upbm affinity estimate (log intensity, higher = more binding, comparable within an allelic series) | 13.3 upbm affinity estimate (log intensity, higher = more binding, comparable within an allelic series) | 13 upbm affinity estimate (log intensity, higher = more binding, comparable within an allelic series) | 11.9 upbm affinity estimate (log intensity, higher = more binding, comparable within an allelic series) | 8.33 upbm affinity estimate (log intensity, higher = more binding, comparable within an allelic series) | 9.95 upbm affinity estimate (log intensity, higher = more binding, comparable within an allelic series) | 11.7 upbm affinity estimate (log intensity, higher = more binding, comparable within an allelic series) | 12.6 upbm affinity estimate (log intensity, higher = more binding, comparable within an allelic series) | 11.6 upbm affinity estimate (log intensity, higher = more binding, comparable within an allelic series) | 10.3 upbm affinity estimate (log intensity, higher = more binding, comparable within an allelic series) | 11.9 upbm affinity estimate (log intensity, higher = more binding, comparable within an allelic series) | 10.9 upbm affinity estimate (log intensity, higher = more binding, comparable within an allelic series) | 12.1 upbm affinity estimate (log intensity, higher = more binding, comparable within an allelic series) | 10.4 upbm affinity estimate (log intensity, higher = more binding, comparable within an allelic series) | 7.64 upbm affinity estimate (log intensity, higher = more binding, comparable within an allelic series) | 7.99 upbm affinity estimate (log intensity, higher = more binding, comparable within an allelic series) | 12.6 upbm affinity estimate (log intensity, higher = more binding, comparable within an allelic series) | 8.5 upbm affinity estimate (log intensity, higher = more binding, comparable within an allelic series)
2 | TAATTGAA | 12.9 upbm affinity estimate (log intensity, higher = more binding, comparable within an allelic series) | 12 upbm affinity estimate (log intensity, higher = more binding, comparable within an allelic series) | 13.2 upbm affinity estimate (log intensity, higher = more binding, comparable within an allelic series) | 12.9 upbm affinity estimate (log intensity, higher = more binding, comparable within an allelic series) | 12.5 upbm affinity estimate (log intensity, higher = more binding, comparable within an allelic series) | 11.6 upbm affinity estimate (log intensity, higher = more binding, comparable within an allelic series) | 8.33 upbm affinity estimate (log intensity, higher = more binding, comparable within an allelic series) | 9.58 upbm affinity estimate (log intensity, higher = more binding, comparable within an allelic series) | 11.3 upbm affinity estimate (log intensity, higher = more binding, comparable within an allelic series) | 12.5 upbm affinity estimate (log intensity, higher = more binding, comparable within an allelic series) | 11.5 upbm affinity estimate (log intensity, higher = more binding, comparable within an allelic series) | 9.18 upbm affinity estimate (log intensity, higher = more binding, comparable within an allelic series) | 11.6 upbm affinity estimate (log intensity, higher = more binding, comparable within an allelic series) | 10.6 upbm affinity estimate (log intensity, higher = more binding, comparable within an allelic series) | 11.4 upbm affinity estimate (log intensity, higher = more binding, comparable within an allelic series) | 10 upbm affinity estimate (log intensity, higher = more binding, comparable within an allelic series) | 7.68 upbm affinity estimate (log intensity, higher = more binding, comparable within an allelic series) | 7.71 upbm affinity estimate (log intensity, higher = more binding, comparable within an allelic series) | 12.3 upbm affinity estimate (log intensity, higher = more binding, comparable within an allelic series) | 8.47 upbm affinity estimate (log intensity, higher = more binding, comparable within an allelic series)
3 | ATTAATGC | 8.93 upbm affinity estimate (log intensity, higher = more binding, comparable within an allelic series) | – | – | 9.02 upbm affinity estimate (log intensity, higher = more binding, comparable within an allelic series) | – | – | – | – | – | – | – | – | – | – | – | – | – | – | – | –
4 | AATTAAGC | 11.5 upbm affinity estimate (log intensity, higher = more binding, comparable within an allelic series) | 11.9 upbm affinity estimate (log intensity, higher = more binding, comparable within an allelic series) | 12.9 upbm affinity estimate (log intensity, higher = more binding, comparable within an allelic series) | 11.6 upbm affinity estimate (log intensity, higher = more binding, comparable within an allelic series) | 12.2 upbm affinity estimate (log intensity, higher = more binding, comparable within an allelic series) | 11.6 upbm affinity estimate (log intensity, higher = more binding, comparable within an allelic series) | 8.44 upbm affinity estimate (log intensity, higher = more binding, comparable within an allelic series) | 9.54 upbm affinity estimate (log intensity, higher = more binding, comparable within an allelic series) | 11.2 upbm affinity estimate (log intensity, higher = more binding, comparable within an allelic series) | 12.4 upbm affinity estimate (log intensity, higher = more binding, comparable within an allelic series) | 11.2 upbm affinity estimate (log intensity, higher = more binding, comparable within an allelic series) | 9.03 upbm affinity estimate (log intensity, higher = more binding, comparable within an allelic series) | 11 upbm affinity estimate (log intensity, higher = more binding, comparable within an allelic series) | 10.4 upbm affinity estimate (log intensity, higher = more binding, comparable within an allelic series) | 10.5 upbm affinity estimate (log intensity, higher = more binding, comparable within an allelic series) | 9.92 upbm affinity estimate (log intensity, higher = more binding, comparable within an allelic series) | 7.71 upbm affinity estimate (log intensity, higher = more binding, comparable within an allelic series) | 7.7 upbm affinity estimate (log intensity, higher = more binding, comparable within an allelic series) | 12.2 upbm affinity estimate (log intensity, higher = more binding, comparable within an allelic series) | 8.49 upbm affinity estimate (log intensity, higher = more binding, comparable within an allelic series)
5 | CAATTATA | 12.8 upbm affinity estimate (log intensity, higher = more binding, comparable within an allelic series) | 12.2 upbm affinity estimate (log intensity, higher = more binding, comparable within an allelic series) | 13.4 upbm affinity estimate (log intensity, higher = more binding, comparable within an allelic series) | 12.8 upbm affinity estimate (log intensity, higher = more binding, comparable within an allelic series) | 13.1 upbm affinity estimate (log intensity, higher = more binding, comparable within an allelic series) | 11.7 upbm affinity estimate (log intensity, higher = more binding, comparable within an allelic series) | 8.6 upbm affinity estimate (log intensity, higher = more binding, comparable within an allelic series) | 9.46 upbm affinity estimate (log intensity, higher = more binding, comparable within an allelic series) | 11.4 upbm affinity estimate (log intensity, higher = more binding, comparable within an allelic series) | 12.5 upbm affinity estimate (log intensity, higher = more binding, comparable within an allelic series) | 11.4 upbm affinity estimate (log intensity, higher = more binding, comparable within an allelic series) | 8.93 upbm affinity estimate (log intensity, higher = more binding, comparable within an allelic series) | 11.5 upbm affinity estimate (log intensity, higher = more binding, comparable within an allelic series) | 10.7 upbm affinity estimate (log intensity, higher = more binding, comparable within an allelic series) | 11.4 upbm affinity estimate (log intensity, higher = more binding, comparable within an allelic series) | 10.2 upbm affinity estimate (log intensity, higher = more binding, comparable within an allelic series) | 7.86 upbm affinity estimate (log intensity, higher = more binding, comparable within an allelic series) | 8.06 upbm affinity estimate (log intensity, higher = more binding, comparable within an allelic series) | 12.3 upbm affinity estimate (log intensity, higher = more binding, comparable within an allelic series) | 8.66 upbm affinity estimate (log intensity, higher = more binding, comparable within an allelic series)
